The campaign covered roughly 310,000 compounds. About 18,000 (5.8%) were called active. About 22% were inconclusive and are not listed. The list comes from a sample in which actives are over-represented; it also holds similar structures and randomly drawn compounds. A number with no mark means an inactive call. Calls come from the whole dose curve; as a rule, active = well fitted inhibition curve with a large enough effect; inconclusive = small, poorly fitted or top-dose-only effect, or another doubt; inactive = no such curve, though single readings can be large or run the other way. Non-standard residues stand in square brackets, D forms with d. Residues, ends and D or L forms follow the SMILES beside them. *: point of attachment. PhAc = O=C(Cc1ccccc1)*
Assay: Primary qHTS for delayed death inhibitors of the malarial parasite plastid, 48 hour incubation
Settings: P. falciparum luciferase growth in erythrocytes; series mostly up to 28.7 µM; activity change, negative = inhibition: at the top concentration
Method in brief: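 Cell-based growth assay: transgenic P. falciparum expressing firefly luciferase, cultured in red cells within RPMI 1640 containing 0.5% w/v Albumax, 24 mM bicarbonate and gentamycin. A drop in luciferase activity indicates inhibition.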
% is set by controls: 0 for no effect and ±100 for the full control effect; potency is the fitted concentration of half-maximal effect.

SMILES	activity change, negative = inhibition	Potency
Cc1ccc(C)c(C(C)NC(=O)C2CCCO2)c1 (centres undefined)	-1.62%	
COC(=O)C1=CO[C@@H](O[C@@H]2O[C@H](CO)[C@@H](O)[C@H](O)[C@H]2O)C2C1C[C@H](O)[C@@H]2C (some centres undefined)	30.8%	
COc1ccc(-c2cc(=O)oc3cc(OCC(=O)N[C@@H](Cc4c[nH]c5ccccc45)C(=O)O)ccc23)cc1	2.65%	
Cn1c2ccccc2c2c(C(=O)N3CCN(c4ccc(F)cc4)CC3)cn(C3CCCC3)c(=O)c21		10.4 µM (active)
CCCCN(C(=O)c1ccc(C)o1)c1c(N)n(CCCC)c(=O)[nH]c1=O	29.6%	
O=C(Nc1ccnc(-c2ccncc2)n1)c1cccs1		11.7 µM (active)
CN(Cc1ccccc1)C(=O)c1cccc(C(=O)N(C)Cc2ccccc2)c1	4.36%	
CCOC(=O)N1CCN(C(=O)c2cn(C)c3ccc(S(=O)(=O)N(CC)CC)cc3c2=O)CC1	7.13%	
Cn1c(N2CCOCC2)c(C=O)c2ccccc21	37.2% [at 0.00184 µM]	
COc1ccc(C(=O)Cc2cnn(-c3ccccc3)c2)c(O)c1	113%	
CCOC(=O)N1CCN(S(=O)(=O)c2ccc(Br)cc2)CC1	37.3%	
CCOC(=O)N1CCN(S(=O)(=O)c2cc(Br)cc3c2N(C(=O)C2CC2)CC3)CC1	-16.7%	
CCCn1c(N)c(N(CCOC)C(=O)C2CCCC2)c(=O)[nH]c1=O	-0.556%	
CCOC(=O)C1CCN(S(=O)(=O)c2c(C)noc2C)CC1	24.2%	
O=C(Nc1cccc(S(=O)(=O)N2CCCCC2)c1)c1ccc2c(c1)OCO2	11.6%	
COc1ccc(CCNC(=O)C(=O)NCC2OCCN2S(=O)(=O)c2ccc(OC)c(C)c2)cc1 (centres undefined)	-8.72%	
COc1ccc(O)c(C(=O)c2cnc3c(c2)c(-c2ccc(F)cc2)c(C#N)c(=O)n3C)c1		1.65 µM (active)
C[C@H](NC(=O)C1CC(=O)N(c2ccc3c(c2)OCO3)C1)C(=O)NCc1ccco1 (some centres undefined)	-14.8%	
Cc1ccc(NC(=O)NC2CCCCC2)cc1S(=O)(=O)N1CCOCC1	-7.23%	
CCCCN(C(=O)c1nn(C)c(=O)c2ccccc12)c1c(N)n(CCC)c(=O)[nH]c1=O	14.8%	
NC1=NC(=O)S/C1=C\c1ccc(O)cc1	30.8%	
CC(Cc1ccccc1)NCCC(c1ccccc1)c1ccccc1 (centres undefined)		10.4 µM (active)
O=[N+]([O-])c1ccc(N2CCN(c3ccc(F)cc3)CC2)cn1	-14.1%	
CCOC(=O)C1=C(C)NC(=O)NC1c1ccccc1 (centres undefined)	21.4%	
C/C(=N\NC(=O)Cc1ccccc1[N+](=O)[O-])c1cccnc1	22.6%	

SMILES	activity change, negative = inhibition	Potency
CCOc1ccc(NS(=O)(=O)c2cc(C)c(C)cc2C)cc1	0.582%	
Cc1cc(C)n(-c2nc(C(F)(F)F)nc3ccccc23)n1	31.4% [at 5.75 µM]	
CC(Oc1cccc(Cl)c1)C(=O)NC1CC(C)(C)NC(C)(C)C1 (centres undefined)	4.79%	
O=C(NCCSc1ncc(-c2ccccc2)[nH]1)c1ccco1	2.49%	
C/C(=N\N=C(N)N)c1ccc(Cl)cc1		6.57 µM (active)
COc1ccc(C/C(N)=N/OC(=O)c2ccco2)cc1OC	6.03%	
CC(C)C[C@@H](NC(=O)[C@H]1CCCN1C(=O)Cc1ccccc1)C(N)=O (PhAc-[dP]-[dL]-NH2)	8.09% [at 0.00184 µM]	
Cc1onc(-c2ccccc2)c1C(=O)N=C(N)c1ccc(Cl)cc1	3.78%	
O=C(Nc1ccc2c(c1)CCC2)c1cccc(S(=O)(=O)Nc2ccccc2Cl)c1	-1.32%	
CCOc1ccc(N2C(=O)CSC2=NC#N)cc1	-21.6%	
COc1cccc(C(=O)Nc2nnc(S(=O)(=O)N3CCOCC3)s2)c1	-5.86%	
O=C(N/N=C/c1ccc(O)c2ccccc12)c1cccnc1	-3.94%	
O=C(c1cccc(S(=O)(=O)N2CCOCC2)c1)N1CCOCC1	3.35%	
COc1cccc(CNn2cn[nH]c2=S)c1OCc1ccccc1		10.4 µM (active)
CCCCn1c(N)c(N(CCOC)C(=O)c2oc3ccc(OC)cc3c2C)c(=O)[nH]c1=O	-10.5%	
COC(=O)c1cc(NS(=O)(=O)c2ccc3c(c2)c(=O)n(C)c(=O)n3C)cc(C(=O)OC)c1	20.2%	
O=C(COc1nsnc1N1CCOCC1)Nc1ccccc1Cl	28.2%	
CCN1CCN(Cc2c(O)ccc3c(=O)c(-c4ccc(OC)c(OC)c4)c(C(F)(F)F)oc23)CC1		7.38 µM (active)
COC(=O)c1cccc(N(CC(=O)NCC2CCCO2)C(=O)CCC(=O)Nc2cc(C)on2)c1 (centres undefined)	7.34%	
C=CCN1C(=NC(=O)COc2ccccc2)SC2CS(=O)(=O)CC21 (centres undefined)	11.7%	
CC1(C)CCc2nc(SCc3ccccc3)c(C#N)cc2C1		5.22 µM (active)
Cc1cc(F)ccc1S(=O)(=O)Nc1ccc(C(=O)N(C)Cc2ccco2)cc1	-12.8%	
Cc1ccc(S(=O)(=O)N(C)CC(=O)NCC(c2ccc(F)cc2)N2CCOCC2)cc1 (centres undefined)		9.28 µM (active)
CC[N+](C)(CC)CCC[n+]1c(-c2ccccc2)c2cc(N)ccc2c2ccc(N)cc21		1.85 µM (active)

From PubChem BioAssay AID504832 (National Center for Advancing Translational Sciences (NCATS), 2011)
